According to PubChem BioAssay (NCI):
About 79,000 compounds went through this panel and 15% of them were active in at least one assay; those are over-represented in the sample as a whole. A number with no mark means an inactive call. Activity calls are given as the source filed them. Cut-off read from the data, not from the text of the source: active = growth inhibition above about 70%; inactive = the rest.

Tests used:
[1] = NCI Yeast Anticancer Drug Screen. Data for the rad50 strain (AID 155);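 note: 0% = growth of vehicle-only cultures of the same strain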; details: S. cerevisiae rad50 strain growth inhibition, active compounds read high
Summary of the method: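 Compounds were tested on a yeast strain with an engineered DNA damage repair alteration; the reported value is growth inhibition normalised to vehicle treatment.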

[2] = NCI Yeast Anticancer Drug Screen. Data for the mec2-1 strain (AID 157); details: S. cerevisiae mec2-1 strain, active compounds read high
Summary of the method: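 Strain: mec2-1 (DNA repair/cell cycle alteration). Compound exposure, then growth measured; inhibition expressed relative to vehicle.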

[3] = NCI Yeast Anticancer Drug Screen. Data for the sgs1 mgt1 strain (AID 161);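 note: 0% = growth of cultures given vehicle only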; details: S. cerevisiae sgs1 mgt1 strain, active compounds read high
Summary of the method: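 Read-out: growth inhibition vs vehicle controls. Cells: mutant yeast strain deficient in DNA damage repair.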

[4] = NCI Yeast Anticancer Drug Screen. Data for the cln2 rad14 strain (AID 165);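 note: 0% = growth equal to vehicle treated cultures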; details: S. cerevisiae cln2 rad14 strain, active compounds read high
Summary of the method: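 Compounds are applied to the cln2 rad14 yeast strain, and growth is then compared with that of vehicle-treated cultures to give inhibition.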

[5] = NCI Yeast Anticancer Drug Screen. Data for the bub3 strain (AID 167); details: S. cerevisiae bub3 mutant strain, active compounds read high
Summary of the method: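 Growth of a checkpoint-deficient yeast mutant is measured after compound exposure. Values represent inhibition relative to vehicle.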

[6] = NCI Yeast Anticancer Drug Screen. Data for the mlh1 rad18 strain (AID 175); details: S. cerevisiae mlh1 rad18 strain growth inhibition, active compounds read high
Summary of the method: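 Read-out is yeast growth inhibition, calculated against vehicle-only controls. The compound was applied to a strain engineered with DNA damage repair alterations.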

[7] = at 5.0 µM (retest, dose inferred, filed as 0.5)
[8] = at 50.0 µM (retest, dose inferred, filed as 5.0)

Row | SMILES | growth inhibition [1, 7] | growth inhibition [1, 8] | growth inhibition ([1]; at 50.0 µM) | growth inhibition [2, 7] [%] | growth inhibition [2, 8] | growth inhibition ([2]; at 50.0 µM) | growth inhibition [3, 7] [%] | growth inhibition [3, 8] | growth inhibition ([3]; at 50.0 µM) | growth inhibition [4, 7] [%] | growth inhibition [4, 8] | growth inhibition ([4]; at 50.0 µM) | growth inhibition [5, 7] [%] | growth inhibition [5, 8] | growth inhibition ([5]; at 50.0 µM) | growth inhibition [6, 7] | growth inhibition [6, 8] | growth inhibition ([6]; at 50.0 µM)
1 | O=c1c(-c2ccccc2)coc2cc(O)ccc12 | -14% | 8% | 60.6% | 5 | 23% | 36.9% | -6 | 16% | 63.3% | -12 | -12% | 18.1% | -25 | 34% | 75.8% (active) | -3% | 12% | 4.9%
2 | CCOP(=O)(OCC)C(NC(=O)OCC(Cl)(Cl)Cl)n1nnc(C(=O)OC)c1C(=O)OC (stereo not given) | -7% | 79% (active) | -8.8% | -4 | 46% | 4.15% | -6 | 89% (active) | 10.6% | -3 | 69% | 36.4% | -1 | 92% (active) | -0.7% | -1% | 70% (active) | -1.15%
3 | C1=NN(c2ccccc2)C2c3ccccc3CCCC12 (stereo not given) | 8% | 98% (active) | 99.2% (active) | 18 | 99% (active) | 98.7% (active) | 8 | 99% (active) | 99% (active) | -4 | 98% (active) | 98.8% (active) | 5 | 99% (active) | 99.1% (active) | -2% | 99% (active) | 98.7% (active)
4 | C=CC1(c2ccc(-c3ccccc3)cc2)OCCO1 | 1% | 14% | 51.3% | 2 | 6% | 41.5% | -4 | -10% | 74.4% (active) | 19 | 8% | 7.15% | -22 | -6% | 64.1% | -17% | 0% | 49.5%
5 | Cc1ccccc1N1C(=O)c2ccccc2C1=O | 1% | 8% | 61.1% | -6 | 11% | 98.8% (active) | 1 | 7% | 90.1% (active) | 6 | 9% | 83.3% (active) | 1 | 16% | 98.2% (active) | 0% | 8% | 84% (active)
6 | CCC[n+]1ccnc2ccccc21 | 2% | 2% | 15.3% | -11 | -1% | 8.3% | -4 | -10% | 27.9% | 13 | 4% | 11% | -2 | -5% | 19.6% | -4% | 14% | 22.9%
7 | O=c1oc2c3ccc4ccccc4c3n(CCCN3CCCCC3)c2c2ccccc12 | 81% (active) | 81% (active) | 54.4% | 17 | 17% | 82.8% (active) | 35 | 35% | 87.4% (active) | 27 | 27% | 76% (active) | -4 | -4% | 84.8% (active) | -13% | -13% | 87.3% (active)
8 | Cc1cc(N2C(=O)CCSC2=S)ccc1Cl | 88% (active) | 28% | 90.9% (active) | 7 | 27% | 88.8% (active) | 48 | 43% | 90.6% (active) | 47 | 43% | 54.5% | 45 | 71% (active) | 86% (active) | 82% (active) | 18% | 87.5% (active)
9 | [Cl][Pt+2][Cl].[NH-]c1cc2ccccc2cc1[NH-] | 2% | 0% | 64.5% | -34 | 16% | 51.4% | 0 | 1% | 69.2% | 1 | 17% | 45% | 0 | 14% | 20.4% | 0% | -24% | 76.2% (active)
10 | CCC1=C(C)/C(=C/c2[nH]c(C(Br)Br)c(CC)c2C)N=C1C(Br)Br | -1% | 98% (active) | 30.6% | -6 | 99% (active) | 45.1% | 2 | 99% (active) | 26% | -6 | 97% (active) | 75.2% (active) | 0 | 93% (active) | 49.3% | 0% | 98% (active) | 45.6%
